In PubChem BioAssay (NCATS) one finds max response and Potency data, which are given here for twelve molecules.

Experiment [1] is described as follows: qHTS Assay for Identifying Gametocytocidal Compounds (AID 743244).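 On max response: actives lower the fluorescent signal which means gametocytes are killed.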 Conditions: P. falciparum 3D7 stage III-V gametocytes, alamarBlue, 72 h; max response: hits give low values. In a few lines: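 Stage III–V gametocytes of P. falciparum 3D7 were seeded at 20,000 cells/well onto pre-dispensed compounds. After 72 h, 37 °C, 5% CO2, alamarBlue was added for another 24 h.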
(In general: In qHTS, concentration-response curves come from the screen itself.)

Experiment [2] is described as follows: qHTS assay to identify small molecule inhibitors of chordoma cells - UCH-1 (AID 1259355). Further: nearly all actives have a fitted effect of over 55% in size. On Potency: series mostly up to about 46 µM. In a few lines:
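800 cells/well, overnight attach; compounds pinned at 15 concs, then auranofin/camptothecin/doxorubicin/rubitecan/topotecan combo added; 48hr 37 C, 5% CO2; CellTiter-Glo, 30min RT, luminescence.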

Inconclusive results are not listed. A number with no mark means an inactive call. Active and inactive are the calls of the source. The call rests on the fitted dose curve; in most records, active means well fitted curve in the direction sought with a large enough effect; inconclusive means small, poorly fitted or top-dose-only effect, or another doubt; inactive means no such curve, though single readings can be large; an effect the other way counts as inactive or inconclusive.
On the % scale 0 is the no-effect control and ±100 the full control effect; potency means the concentration at half of the fitted maximal effect.

Regarding `OC(c1ccccc1)(c1ccccc1)C1CN2CCC1CC2` (centres undefined), the max response in experiment [1] was -14.7%. Besides, the Potency entry in experiment [2] is “inactive”.

As to `C[C@H]1CC[C@]2(NC1)O[C@H]1C[C@H]3[C@@H]4CC[C@H]5C[C@@H](O)CC[C@]5(C)[C@H]4CC[C@]3(C)[C@H]1[C@@H]2C`, the max response in experiment [1] is 2.92%. Also, the Potency entry in experiment [2] is “inactive”.

For the molecule `Oc1cccc[c]1[Hg][Cl]`, the Potency is 1.78 µM (active) in experiment [1] and 15.8 µM [with auranofin plus four topoisomerase inhibitors] (active) in experiment [2].

With `Cn1sc(Cl)cc1=O`, the max response in experiment [1] is 0.945%. Besides, the Potency entry in experiment [2] is “inactive”.

On to `CCCCCCCCCC(=O)O[C@H]1CC[C@H]2[C@@H]3CCC4=CC(=O)CC[C@]4(C)[C@H]3CC[C@]12C`, for which, in experiment [1], the max response was 4.27%. Moreover, in experiment [2], the Potency entry was “inactive”.

For the molecule `O=C1CCCCC1CN1CCCCC1` (centres undefined), the max response in experiment [1] was -0.825%. Besides, the Potency result in experiment [2] was “inactive”.

For `O=c1ccc2cc(O[C@@H]3O[C@H](CO)[C@@H](O)[C@H](O)[C@H]3O)c(O)cc2o1`, the max response in experiment [1] was 0.481%. The Potency result in experiment [2] was “inactive”.

With `COC1=CC=C2[C@H]3Cc4ccc(OC)c5c4[C@@]2(CCN3C)[C@H]1O5`, in experiment [1], the max response is 13.9%. For the same molecule, in experiment [2], the Potency result was “inactive”.

For `CNC(=O)Oc1ccccc1C(=O)Nc1ccccc1`, in experiment [1], the max response is 8.96%. Further, in experiment [2], the Potency entry is “inactive”.

On to `C[C@@H](Cc1ccccc1)N(C)C`, for which, in experiment [1], the max response is -7.23%. The Potency result in experiment [2] was “inactive”.

Regarding `CCCCCCC(=O)O[C@H]1CC[C@H]2[C@@H]3CC[C@H]4CC(=O)C=C(C)[C@]4(C)[C@H]3CC[C@]12C`, the max response in experiment [1] was 7.58%. In experiment [2], the Potency entry was “inactive”.

Consider `C=CCN1CC[C@]23c4c5ccc(O)c4O[C@H]2[C@@H](O)C=C[C@H]3[C@H]1C5`, for which, in experiment [1], the max response was 2.17%. For the same molecule, the Potency result in experiment [2] is “inactive”.
